ALOX12 inhib = 12-hLO (ALOX12) enzyme inhibition | P18054 | purified 12-hLO, xylenol orange hydroperoxide absorbance | Potency, µM (doses to about 57.1 µM), for inactives: at the highest dose activity change, negative = inhibition, actives largely listed as inhibitors | 0.12% of 150,000 active; also: potency is read from the fitted curve at half-maximal effect; nearly all actives have a fitted effect of over 55% in size
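150 nM 12hLO, 25 mM Hepes pH 7.0 + 0.01% Triton X-100; cpd preinc 15 min RT; 40 uM arachidonic acid, 30 min RT; Fe-XO 30 min; A573/A405 ratio as read-out.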
15-hLO-2 inh = inhibitors of human 15-lipoxygenase 2 (ALOX15B). O15296. purified 15hLO-2, xylenol orange hydroperoxide absorbance. Potency, µM (highest dose often 57.1 µM), for the others: top-dose activity change, negative = inhibition, hits mostly inhibitors. 0.56% of 110,000 active. AID 881; also: potency is read from the fitted curve at half-maximal effect; nearly all actives have a fitted effect of over 60% in size
Target sequence (O15296 whole entry, looked up): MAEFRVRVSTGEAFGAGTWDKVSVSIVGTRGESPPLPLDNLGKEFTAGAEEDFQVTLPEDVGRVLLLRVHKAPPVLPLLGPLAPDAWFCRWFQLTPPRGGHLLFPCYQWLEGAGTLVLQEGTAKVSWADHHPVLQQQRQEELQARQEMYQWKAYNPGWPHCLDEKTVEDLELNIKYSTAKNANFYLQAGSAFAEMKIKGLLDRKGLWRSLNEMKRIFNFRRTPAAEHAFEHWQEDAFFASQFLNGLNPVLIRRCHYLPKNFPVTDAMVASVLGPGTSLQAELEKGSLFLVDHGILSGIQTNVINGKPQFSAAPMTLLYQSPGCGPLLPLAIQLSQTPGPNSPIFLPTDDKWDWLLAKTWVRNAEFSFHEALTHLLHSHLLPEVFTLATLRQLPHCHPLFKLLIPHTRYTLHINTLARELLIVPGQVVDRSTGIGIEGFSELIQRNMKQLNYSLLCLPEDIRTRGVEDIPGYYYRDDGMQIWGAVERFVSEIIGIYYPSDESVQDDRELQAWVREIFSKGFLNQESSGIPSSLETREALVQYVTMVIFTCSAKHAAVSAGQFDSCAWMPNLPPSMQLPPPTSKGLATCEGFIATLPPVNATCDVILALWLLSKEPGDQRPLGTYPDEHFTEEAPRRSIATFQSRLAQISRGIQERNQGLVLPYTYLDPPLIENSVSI
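Enzyme 50 nM, AA 45 uM, 25 mM Hepes pH 7.5 + 0.01% Triton X-100; cpd preinc 15 min RT, rxn 90 min RT; stop/detect with 200 uM XO + 300 uM Fe(II) in 50 mM H2SO4, 30 min; A573/A405.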
PNC inhibitor = perinucleolar compartment assembly inhibition. PC3M PTB-GFP, PNC prevalence imaging, 16 h; stronger effect = lower value. activity change (PNC), negative = inhibition, % at 10 µM. 3.1% of 140,000 active. AID 2417;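 active = readout at or below -70, meaning at least 70% loss of cells showing the perinucleolar compartment, a nuclear body marking cancer cells; inconclusive = readout between -30 and a set limit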;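 also: plate controls were DMSO wells for no effect and camptothecin positive control wells for full effect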
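Compounds are pinned in duplicate onto adhered PC3M cells stably expressing GFP-tagged PTB and incubated 16 h at 37 C. Cells are then fixed, nuclei stained with Hoechst, and PNC-positive cells counted.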
The depositor's hits bear a star; ? = inconclusive; nt = no result given; [ ] = dose if it differs, or a comment. Only some compounds are listed: those with a hit (about 3.1% of all), similar ones and a draw of the others. Unless noted, calls follow the shape of the dose curve; as a rule, active = well fitted curve in the direction sought with a large enough effect; inconclusive = small, poorly fitted or top-dose-only effect, or another doubt; inactive = no such curve, though single readings can be large; an effect the other way counts as inactive or inconclusive. Unless noted, % is scaled to controls: 0 for no effect and ±100 for the full control effect.

SMILES	ALOX12 inhib	15-hLO-2 inh	PNC inhibitor
COC(=O)[C@@]1(Cc2ccc(OC)cc2)[C@H]2c3cc(C(=O)N(C)C)n(Cc4ccccn4)c3C[C@H]2CN1C(=O)c1ccccc1	-7%	1%	nt
COc1ccccc1-c1cncnc1Nc1ccccc1	nt	0%	nt
CC(C)CCCC(C)C1CCC2C3CC[C@H]4CC(=O)CC[C@@]4(C)C3CC[C@@]12C (some centres undefined)	-2%	-2%	nt
COC(=O)CCCC1=CC2=C(c3ccccc3)C(=O)C(C)(OC(=O)C3CCCC3)C(=O)C2=CO1 (centres undefined)	-18%	nt	nt
COc1ccccc1OCC(=O)Nc1ccc(S(=O)(=O)Nc2cc(C)nc(C)n2)cc1	0%	-1%	55
COc1ccc(-c2nc3cnc(N4CCOCC4)nc3n(CCC#N)c2=O)cc1	9%	-4%	nt
Cc1sc(NC(=O)CSc2nnc(C(C)C)n2C)c(C#N)c1C	-1%	nt	-86*
O=C(Oc1ccccc1)N1CCC2(CCCN(c3ncccn3)C2)CC1	2%	8%	nt
CN(C)C(=O)N1CCN(C(=O)N2CCOCC2)CC1	-3%	nt	-100*
C=CCNC(=S)NNC(=O)COc1ccc(Cl)cc1Cl	-26%	nt	15
CC(=O)OCc1ccco1	0%	-12%	nt
Nc1ncnc2nc(Cl)[nH]c12	11%	-1%	nt
COCCNc1nc(-c2ccccc2Cl)nc2ccccc12	nt	0%	nt
COCC(=O)N1CCC[C@@]2(CCN(C(=O)Nc3ccccc3)C2)C1	1%	1%	nt
O=C(Nc1nc(-c2ccc3ccccc3c2)cs1)C1CCN(S(=O)(=O)c2cccs2)CC1	4%	nt	-87*
CC1CC(=O)C(C2c3ccccc3CCN2C(=O)CCl)C(=O)C1 (centres undefined)	-3%	nt	-3
CCn1c2ccccc2c2cc(NC(=O)c3cc(OC)cc(OC)c3)ccc21	0%	nt	-97*
Cc1ccc(Cn2ccc(=O)c(OCc3ccccc3)c2C)cc1	-10%	0%	?
C=CCN1C(=O)C(CC(C)C)NC1=S (centres undefined)	0%[0.00818 µM]	2%[0.0915 µM]	nt
Cc1cc2cc(CNS(=O)(=O)c3ccc4ccccc4c3)ccc2n1C	3%	-8%	-102*
OC[C@@H]1O[C@@H](n2cnc3c(N[C@@H]4C[C@@H]5CC[C@H]4C5)ncnc32)[C@@H](O)[C@H]1O	-5%	3%	nt
O=C(Oc1ccc(OC(=O)c2ccco2)c(S(=O)(=O)c2ccc(Br)cc2)c1)c1ccco1	-3%	-15%	-100*
Cc1cnc(CNc2ncncc2-c2ccc3c(c2)OCO3)cn1	nt	-12%	nt
C=CCc1cc(C(=O)N2CCCCC2)ccc1O	-2%	-1%	-81*
O=C(CCCc1ccc(-c2ccccc2F)cc1)Nc1ccc(O)cc1	-2%	11%	nt
SMILES	ALOX12 inhib	15-hLO-2 inh	PNC inhibitor
C[C@@H](Cc1ccccc1)Nc1ncnc2c1ncn2[C@@H]1O[C@@H](CO)[C@H](O)[C@@H]1O	?	4%	nt
c1ccc(Cn2ncc3c2ncn2c(-c4ccncc4)nnc32)cc1	2%	0%	1
CCC[C@@H]1O[C@@H]2C[C@@H]3[C@H]4CCC5=CC(=O)C=C[C@@]5(C)[C@H]4[C@H](O)C[C@@]3(C)[C@@]2(C(=O)CO)O1	0%[25.6 µM]	9%[25.6 µM]	nt
Nc1c(-c2ccccc2Cl)cnn1-c1cccc([N+](=O)[O-])c1	1%	-2%	-1
O=C(OC1Cc2c(O)cc(O)cc2OC1c1cc(O)c(O)c(O)c1-c1c(C2Oc3cc(O)cc(O)c3CC2OC(=O)c2cc(O)c(O)c(O)c2)cc(O)c(O)c1O)c1cc(O)c(O)c(O)c1 (centres undefined)	-26%	-12%	nt
Cc1[nH]ccc(=O)c1OCc1ccc(Cl)cc1	5%	-4%[11.4 µM]	-124*
COCCNc1nc2c(c(=O)n(C)c(=O)n2C)n1Cc1cccc(C)c1	-4%	1%	-2
Cc1ccc(C(=O)NCc2ccc(N3CCN(C(=O)OC(C)(C)C)CC3)cc2)cc1	-9%	0%	69
COCCNC(=O)CN(c1ccc(OC)c(OC)c1)S(=O)(=O)c1ccc(C)cc1	-7%	-5%	-106*
Cc1cccc(OCC(=O)N2CCOCC2)c1	1%	nt	40
CCc1cccc(OCCn2ccnc2)c1	-2%	nt	-90*
CC(=O)c1sc2nc(C)cc(C)c2c1N	-4%	5%[11.4 µM]	9
OC(CNCCc1ccccc1)c1ccccc1 (centres undefined)	3%	14%	16
N[C@H](C(=O)O)[C@@H](O)c1cnc[nH]1	-4%[11.4 µM]	-7%[11.4 µM]	nt
CCC(=O)N1CCN(c2ccc(NC(=O)c3ccc(Br)o3)cc2)CC1	2%	nt	-94*
C[C@@](N)(C(=O)O)c1cccc(CC(=O)O)c1	-6%	-3%	nt
Cc1ccc(OS(=O)(=O)c2ccccc2)c(/C=N/N=C2\NC(=O)C(C)S2)c1 (centres undefined)	-2%	nt	-82*
C(#Cc1ccc(C#CCN2CCCC2)cc1)CN1CCCC1	6%	25%	-90*
CC(=O)Nc1c(O)nc(SCC(=O)Nc2ccc(C(C)=O)cc2)[nH]c1=O	1%	7%	-26
CN1CCN(c2ccc([N+](=O)[O-])cc2S(=O)(=O)N2CCOCC2)CC1	-2%	-2%	43
COc1ccccc1N1CCN(C(CNS(=O)(=O)c2ccccc2)c2cccnc2)CC1 (centres undefined)	1%	9%	31
N#CC1=C2SCN(c3ccc(F)cc3)CN2C(=O)CC1c1cccc(F)c1 (centres undefined)	?	?	29
CCCCCSc1nc2c(c(=O)[nH]c(=O)n2C)n1C(C)C	5%	nt	-119*
CCN(CC)CCCNC(=S)N1CCn2c(nc3ccccc32)C1	-3%	nt	-116*
Cc1ccc2[nH]c(=O)c(CN(CCCN3CCOCC3)Cc3nnnn3C3CCCC3)cc2c1	-1%	14%	-100*
SMILES	ALOX12 inhib	15-hLO-2 inh	PNC inhibitor
CCOC(=O)c1c(NC(=O)CN2CCN(C(=O)c3ccco3)CC2)sc2c1CCCC2	-12%	nt	-100*
Cc1c(Cl)c(=O)oc2cc(OCC(=O)NCc3cccs3)ccc12	-2%	nt	-108*
CC1CCCC(NC2CCCCNC2=O)C1 (centres undefined)	-2%	1%	47
CCc1ccc(NS(=O)(=O)c2ccc3[nH]cc(C(=O)N(C)Cc4ccco4)c(=O)c3c2)cc1	?	-1%	-114*
Cn1c(O)c(N=N/C(=N/c2ccccn2)c2ccccn2)c2cc(Br)ccc21	-11%	nt	nt
Cc1ccc(CS(=O)(=O)CCC(=O)NCC2CCCO2)cc1 (centres undefined)	-1%	2%	-84*
COc1ccc(OC)c(S(=O)(=O)Nc2ccc(O)c3ccccc23)c1	-18%	16µM*	?
COc1ccc(C2C(C(=O)N3CCN(c4ccccc4)CC3)c3ccccc3C(=O)N2C)cc1OC (centres undefined)	-4%	-3%	35
COc1cc(Cl)c(C)cc1NC(=O)CSC	-4%	-5%	?
Cc1cccc(CNc2ncncc2-c2ccccc2C)c1	nt	43%	nt
CCOc1ccc(OCC)c(NS(=O)(=O)c2ccc3c(c2)CCN3C(=O)C2CCC2)c1	-2%	0%	-85*
CS(=O)(=O)Nc1cccc(-c2cncnc2Nc2ccc(F)cc2)c1	nt	-26%	nt

Compound activity as filed in PubChem.
